# HCV inhibitor: blocks hepatitis C virus; Huh7.5.1 HCVcc-Cre infection, luciferase reporter, 44 h; Potency, µM (series often up to 41.8 µM), usual class: inhibitors; 340,000 tested, 3.4% active; active = well fitted inhibition curve with a large enough effect; inconclusive = small, poorly fitted or top-dose-only effect, or another doubt; inactive = no such curve, though single readings can be large or run the other way
#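 Cells (1,000/well) were plated 4 h before compound, then infected with HCVcc-Cre virus (~0.5 moi). After 44 h further culture, infection was read as luciferase luminescence following a 15 min substrate incubation at room temperature.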
# SARS PLpro yeast: inhibitors of SARS-CoV papain-like protease in yeast; S. cerevisiae expressing SARS-CoV PLpro, growth rescue; Potency, µM (titrated, usually from 32.9 µM), most hits filed as activators; 330,000 tested, 0.19% active; AID 485353; calls by dose curve; note: nearly all actives have a fitted effect of over 55% in size
# Lassa entry inh: inhibitors of Lassa virus binding or cell entry; Lassa virus pseudotype entry inhibition, cell reporter; Potency, µM (doses to about 37.9 µM), usual class: inhibitors; 300,000 tested, 1.2% active; AID 540256; calls by dose curve; tested in HEK293 cells; note: nearly all actives have a fitted effect of over 50% in size
# HCMV antiviral: blocks human cytomegalovirus replication. HFF cells, HCMV-luciferase reporter, 72 h; stronger effect = lower value. AID 1259415. activity change, negative = inhibition, % at 57.5 µM. 410,000 tested, 4.5% active; in the data active = activity change below about -60%; inconclusive = no clear call, values can overlap the other calls; inactive = above about -39%
#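 HFF cells seeded 16 h at 37C, treated with compounds, infected with luciferase-reporter HCMV at MOI 1 PFU/cell; luciferase read at 72 h post infection, normalized to buffer-only and Salinomycin controls.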
# FMDV antiviral: antivirals against foot and mouth disease virus | FMDV antiviral cell-based qHTS | Potency, µM (titrated, usually from 57.9 µM), hits mostly inhibitors | 410,000 tested, 1.2% active | AID 1159524; calls by dose curve; tested in HEK293T cells; note: read-out not given here; nearly all actives have a fitted effect of over 45% in size
# Marburg entry inh: blocks Marburg virus binding to or entry into cells; Potency, µM (doses to about 37.8 µM), usual class: inhibitors; Marburg virus pseudotyped entry inhibition, cell reporter; AID 540276; 300,000 tested, 1.8% active; calls by dose curve; tested in HEK293 cells
# Numbers stand for hits; 0 = inactive; ? = inconclusive; - = no result shown; ! = not active in a repeat; [ ] = another dose, or the depositor's remark. Compounds with a hit are over-represented: about 8% of the library has one in this group of screens.
SMILES,HCV inhibitor,SARS PLpro yeast,Lassa entry inh,HCMV antiviral,FMDV antiviral,Marburg entry inh
CCOc1ccccc1NC(=S)NCCc1ccc(F)cc1,?,0,-,-64.8,0,-
CC(C)(CO)CNc1ccn2nccc2n1,-,-,-,-70,0,-
COc1cccc(NC(=O)C(C)n2c(=O)cc(C(F)(F)F)c3c(C)nn(C)c32)c1 (stereo not given),-,-,0,0,0,-
COc1ccc(-c2nc(NC(=O)c3c(C)noc3C)sc2C)cc1,?,0,?,-60.5,?,0
Cc1cccc(OCc2cc(-c3ccccc3)no2)c1C,0,0,-,0,0,-
COc1cc(NC(=O)c2ccc(-c3nc(CSc4ccccc4)c(C)o3)cc2)cc(OC)c1,-,-,?,?,0,-
COc1ccc(C2=C(N3CCN(c4cccc(C)c4)C(C)C3)c3ccccc3C2=O)cc1 (stereo not given),-,-,?,0,0,?
CCOc1ccc(Br)cc1C(=O)Nc1ccc(C(=O)NCC(C)C)cc1,?,0,0,-80,0,?
CN(C)c1ccc(Nc2ncnc3sc4c(c23)CCCC4)cc1,-,-,0,-90,?,-
COc1ccc(N2C(=O)C(CC(=O)Nc3ccccc3)N(CCC3=CCCCC3)C2=O)cc1 (stereo not given),-,-,0,0,0,0
CN(C(=O)CSc1nc2ccc(NC(=O)c3ccco3)cc2s1)c1ccccc1,-,-,0,?,?,?
CCc1nn(-c2ccccc2)c(=S)c2ccccc12,?,0,0,-63.1,0,0
C#CCn1cc(/C=N/Nc2nc3ccccc3[nH]2)c2ccccc21,?,0,?,-69.1,0,?
COc1ccc(-c2ccc(C(=O)N3CCc4c(cnc(C)c4CNS(=O)(=O)N(C)C)C3)o2)cc1,-,-,-,-,0,-
O=C1C2C3C=CC(C3)C2C(=O)N1c1ccc(N2CCN(c3ccccn3)CC2)c([N+](=O)[O-])c1 (stereo not given),10µM,0,-,-66,?,-
COc1cc(CN2CC(=O)N(c3ccccc3Cl)C2=S)cc(OC)c1OC,?,0,?,0,31.6µM,?
CC(/C=N/N1CCN(Cc2ccccc2)CC1)=C\c1ccccc1,0,0,0,-104,0,0
CCOc1ccc(-c2ccc(SC)nn2)cc1,0,0,2.8µM,0,0,1.3µM
CC(=O)Nc1ccc(S(=O)(=O)N2c3ccc(F)cc3CCC2C)cc1 (stereo not given),0,-,-,0,0,-
CCOC(=O)c1c(N)sc2c1CCC(CC)C2 (stereo not given),0,0,0,0,0,0
CCN(CC)CCCNC(=O)CSc1c2c(nc3cc(Cl)ccc13)CCCC2,10µM,0,?,-107!,32µM,?
CN=c1nc(-c2ccccc2)n(-c2ccccc2)s1,0,-,23µM,0,0,14µM!
Cc1ccccc1C1CC(=O)Nc2ccc3ccccc3c21 (stereo not given),-,-,?,0,0,?
Cc1ccc(S(=O)(=O)n2nccc2-c2c(-c3ccc(Cl)cc3)noc2C)cc1,14µM,0,?,-96,0,?
c1ccc(-c2noc(-c3ccc4ccccc4c3)n2)nc1,?,0,0.291µM,-,3.98µM,1.64µM
SMILES,HCV inhibitor,SARS PLpro yeast,Lassa entry inh,HCMV antiviral,FMDV antiviral,Marburg entry inh
CCCCNC(=O)C1CCC(Cn2c(=O)c3sccc3n(Cc3ccccc3)c2=O)CC1 (stereo not given),-,-,0,0,0,-
CC1=C(C(=O)Nc2ccccc2C)C(c2ccccn2)n2nc(SCc3ccccc3F)nc2N1 (stereo not given),-,-,0,0,0,0
CN(C)c1ccc2c(c1)OC(N)=C(C#N)C2c1cccc(F)c1 (stereo not given),?,0,?,-,?,2.06µM
CCCCOc1ncnc2c1[nH]c1ccc(F)cc12,2.82µM,0,?,-94.3,-,?
COc1cc(C(=O)Nc2nonc2-c2ccc(Cl)cc2)cc(OC)c1OC,-,-,?,0,0,0
CC(C)CNC(=O)CSc1nc(-c2cccs2)cc(C(F)(F)F)n1,0,0,?,-68,?,0
CCN(CC)Cc1ccc(Nc2nccc(-c3cnn4ncccc34)n2)cc1,-,-,0.0397µM,-,-,-
O=C(Nc1ccc(Cl)c(Cl)c1)N(Cc1c[nH]c2ccccc12)C1CCCCC1,-,-,?,0,0,?

# Screens from PubChem BioAssay.
